According to publication PMC9838217, “Structure of SALL4 zinc finger domain reveals link between AT-rich DNA binding and Okihiro syndrome”:
Substitutions are numbered along the chain they refer to.

What was measured:
Test in all cases: HT-SELEX; high values mean tight binding
Conditions in all cases: protein: recombinant; vector His6-GST; dsDNA, one strand shown
SALL4 ZFC4 WT (HT-SELEX) = molecular target: T1, SALL4 ZFC4 WT (HT-SELEX) (Mus musculus, UniProt Q8BX22 870-940)
T1 sequence: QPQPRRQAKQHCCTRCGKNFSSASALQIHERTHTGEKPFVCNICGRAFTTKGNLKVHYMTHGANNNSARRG
Summary of the method: (§1)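 DNA from a random library (1.5 µg in the first cycle, 200 ng afterwards) was incubated with purified recombinant mouse SALL4 zinc finger cluster 4, residues 870–940 (1 µg), for 10 min at room temperature in 100 µl buffer: 10 mM Tris–HCl pH 7.5, 50 mM NaCl, poly(dI-dC), DTT. Bound complexes were pulled down on Ni2+ beads, washed and PCR-amplified, and the selection was repeated for up to 6 cycles in triplicate. MiSeq reads were scanned for 6-mers, and binding signal is each canonical k-mer's read fraction as fold change over the initial random library.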

[1] = molecular target: T2, SALL4 ZFC4 R900W (HT-SELEX) (Mus musculus, UniProt Q8BX22 870-940, R900W)
T2 sequence: T1 sequence with R31W
Summary of the method: as §1

[2] = molecular target: T3, SALL4 ZFC4 G921D (HT-SELEX) (Mus musculus, UniProt Q8BX22 870-940, G921D)
T3 sequence: T1 sequence with G52D
Summary of the method: as §1

Row | Sequence | binding signal (SALL4 ZFC4 WT (HT-SELEX)) [fold-change vs cycle 0] | binding signal [1] [fold-change vs cycle 0] | binding signal [2] [fold-change vs cycle 0]
1 | CACGAA | 0.608 ± 0.0441 | 0.706 ± 0.0334 | 0.781 ± 0.0236
2 | AACCAT | 1.38 ± 0.0512 | 1.42 ± 0.0463 | 1.41 ± 0.0967
3 | ACCGTA | 0.728 ± 0.0197 | 0.818 ± 0.0316 | 0.868 ± 0.0103
4 | ACACGT | 0.75 ± 0.0296 | 0.89 ± 0.061 | 0.954 ± 0.0298
5 | CTCCCA | 0.474 ± 0.0284 | 0.569 ± 0.0121 | 0.655 ± 0.0274
6 | TCCGGA | 0.375 ± 0.0195 | 0.451 ± 0.0492 | 0.552 ± 0.107
7 | GTAACA | 1.36 ± 0.0267 | 1.52 ± 0.0694 | 1.39 ± 0.0863
8 | GCTTCA | 0.635 ± 0.0338 | 0.769 ± 0.0139 | 0.8419 ± 0.0056
9 | GAGTAA | 1.45 ± 0.0607 | 1.57 ± 0.0835 | 1.43 ± 0.106
10 | AGTAGC | 0.643 ± 0.0074 | 0.756 ± 0.0367 | 0.856 ± 0.0498
11 | ACGGTC | 0.362 ± 0.0473 | 0.432 ± 0.0371 | 0.553 ± 0.067
12 | GACTCA | 0.768 ± 0.0401 | 0.889 ± 0.022 | 0.937 ± 0.0191
13 | TAGAGA | 1.42 ± 0.0253 | 1.54 ± 0.113 | 1.48 ± 0.0729
14 | CCCAGA | 0.431 ± 0.0214 | 0.51 ± 0.0216 | 0.583 ± 0.0525
15 | CGTGTA | 0.651 ± 0.0387 | 0.756 ± 0.0247 | 0.812 ± 0.0246
16 | ACGTCT | 0.744 ± 0.0352 | 0.85 ± 0.0392 | 0.941 ± 0.0281
17 | CAGGTA | 0.825 ± 0.0117 | 0.927 ± 0.0176 | 0.973 ± 0.0448
18 | GTGTCA | 0.688 ± 0.0282 | 0.805 ± 0.0104 | 0.881 ± 0.0197
